The supplement of paper PMC10681739

Experiments:
[1] = target: T1, ETS1 (UniProt P14921); assay: ETS1 binding intensity (PBM fluorescence), ETS1 alone (arbitrary fluorescence units); higher = stronger binding; conditions: ETS1 concentration 1 nM; RUNX1 concentration 0 nM
T1 sequence: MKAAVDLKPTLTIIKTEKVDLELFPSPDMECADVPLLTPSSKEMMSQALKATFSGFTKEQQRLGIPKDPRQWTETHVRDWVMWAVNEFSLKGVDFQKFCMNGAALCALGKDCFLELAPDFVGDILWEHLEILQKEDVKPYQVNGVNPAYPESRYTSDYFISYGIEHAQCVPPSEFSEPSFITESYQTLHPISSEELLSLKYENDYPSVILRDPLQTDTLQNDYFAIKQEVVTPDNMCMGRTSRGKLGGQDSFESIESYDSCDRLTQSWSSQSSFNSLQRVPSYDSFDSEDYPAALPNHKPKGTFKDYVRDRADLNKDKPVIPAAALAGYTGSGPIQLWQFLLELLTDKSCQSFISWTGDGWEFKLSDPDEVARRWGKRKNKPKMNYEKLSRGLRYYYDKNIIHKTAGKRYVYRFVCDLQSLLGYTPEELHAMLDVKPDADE

[2] = target: RUNX1 (UniProt Q01196); assay: RUNX1 binding intensity (PBM fluorescence), RUNX1 alone (arbitrary fluorescence units); higher = stronger binding; conditions: RUNX1 concentration 2 nM; ETS1 concentration 0 nM
Experimental: (§1)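 Cooperative gcPBM on 36-bp genomic probes with neighbouring ETS1 and RUNX1 sites. Recombinant human RUNX1 (2 nM) was incubated alone or with ETS1 (25 nM) and detected with anti-RUNX1 antibody plus Alexa488 secondary. Values are medians over 4 replicate spots; the RUNX1+ETS1 data were normalised to the RUNX1-only data. The probes sit in constant array flanks that are not printed.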

[3] = target: T1, ETS1; assay: ETS1 binding intensity (PBM fluorescence) in presence of RUNX1, normalised to ETS1-only experiment (arbitrary fluorescence units); higher = stronger binding; conditions: ETS1 concentration 1 nM; RUNX1 concentration 25 nM
[4] = target: RUNX1 (UniProt Q01196); assay: RUNX1 binding intensity (PBM fluorescence) in presence of ETS1, normalised to RUNX1-only experiment (arbitrary fluorescence units); higher = stronger binding; conditions: RUNX1 concentration 2 nM; ETS1 concentration 25 nM
Experimental: as §1
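Throughout, for RUNX1 binding intensity (PBM fluorescence) in presence of ETS1, normalised to RUNX1-only experiment: Full-length recombinant human ETS1 or RUNX1 bound to double-stranded 36-bp genomic probes on microarrays, detected by protein-specific primary antibody and Alexa488 secondary, spot fluorescence as median of four replicate spots.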
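Throughout, for RUNX1 binding intensity (PBM fluorescence), RUNX1 alone: Full-length recombinant human RUNX1 bound to double-stranded 36-bp genomic probes on a high-density microarray, scored as Alexa488 fluorescence per spot via anti-RUNX1 antibody, median of four replicate spots.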

Sequence of RUNX1 (Q01196 whole entry): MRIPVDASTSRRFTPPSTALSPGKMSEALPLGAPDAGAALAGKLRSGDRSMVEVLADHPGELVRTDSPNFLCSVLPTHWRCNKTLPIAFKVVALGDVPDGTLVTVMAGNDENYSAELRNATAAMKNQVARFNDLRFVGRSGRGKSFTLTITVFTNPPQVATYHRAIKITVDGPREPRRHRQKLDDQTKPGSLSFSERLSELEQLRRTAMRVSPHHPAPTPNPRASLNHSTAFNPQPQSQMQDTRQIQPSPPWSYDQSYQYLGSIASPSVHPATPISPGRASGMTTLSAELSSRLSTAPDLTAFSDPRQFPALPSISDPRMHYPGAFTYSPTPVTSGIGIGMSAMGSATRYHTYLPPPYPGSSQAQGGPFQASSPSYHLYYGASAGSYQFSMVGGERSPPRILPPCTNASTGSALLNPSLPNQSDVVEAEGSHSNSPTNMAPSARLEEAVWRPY

Sequence | ETS1 binding intensity [1] | RUNX1 binding intensity [2] | ETS1 binding intensity [3] | RUNX1 binding intensity [4]
AGGTTGAAAGCACTTCCGCTGCGGCCCCCGTAGGAA | 3040 | 833 | 3460 | 1520
GCGAGCACTTCCGGTGTGTGAGCCTGCGGTTGCTAC | 7480 | 845 | 22400 | 3050
AAATCCACTCAGAGGAAACCACAGGCCTGGCCCAGC | 365 | 1300 | 622 | 1690
GTTGGGAGGCGCACATCCGGCGGTTACCCGGTGCTT | 2360 | 785 | 3090 | 1560
TTCAACAAGGTTTTCCTGTGGTTACCCCATGCTTTG | 364 | 1040 | 451 | 1680
CTCCGCCAGCCACCGGAACTGCGGCCCAGCAAAAAG | 2590 | 927 | 2320 | 949
CTCTGCTTCCTGTCTTTGAATGCCTCTGTGGTTTTC | 675 | 2080 | 2540 | 4320
TGCGAGCACCCGGAAGCCGCTTGCGGGCTCCCGGAG | 2840 | 701 | 5620 | 999
CTGAGCAAAAGGAGGAAGCTGTGGTCTGTGTACCCA | 606 | 810 | 1800 | 945
GGCATTCACTTCCGGTCTGGGGCCTGCGGCGGCGGC | 18600 | 793 | 19400 | 2260
GCGCTTCCTGCCAGCTTGGAGGATAACCGCCTACCG | 505 | 754 | 513 | 1730
GACCTGCCTTCCGGCCTCCGTCACATGACCGCACAG | 556 | 1110 | 1210 | 2000
GATGAAAGAGGAAGTTCTCAAACCACCTTGCCAGTG | 1170 | 768 | 1490 | 1110
GGGCAGGGCATTTCCTTTGTGGCTGGTGCTCACGGA | 493 | 710 | 413 | 1360
GGAACAGGAAGCGGCAGAAATAGCAGCCACCGCGGC | 960 | 819 | 1540 | 1310
GGTGGCCGCCGGAAGTGTGACCGCGGGAGGGGAGTG | 7650 | 743 | 25500 | 2690
CATGGTGGTGACGCAGGATGTGGTGGTGGTGTAGAA | 2600 | 707 | 5340 | 937
ACTTCACTTCCCAACCTCCCCTGTGGTTAGGTGTGG | 365 | 1040 | 548 | 1220
AGAAGCAGGCATGCAGGATGTGGTTAGTGCATGGTA | 2230 | 900 | 17400 | 3740
AAATGTGGCCGGATGCTCTGTGGGCGGGCGGCAGCT | 2890 | 700 | 3770 | 1300
ACCGGATGCCGGGGCACCGCCAGATGTGGCCACGAG | 1500 | 746 | 1730 | 941

Sequence | ETS1 binding intensity [1] | RUNX1 binding intensity [2] | ETS1 binding intensity [3] | RUNX1 binding intensity [4]
CAGCAGCACCTGCATCCGCTGCGGGAGTCCGAGCCG | 515 | 778 | 491 | 1030
CTGGGCTCGCCAGGCGGAAGTGGTTGGAGACTGCGT | 6330 | 668 | 9090 | 1510
AAAAAGCCGGATGTGAAGGCTGTGGTTCTCAACCCG | 2880 | 745 | 6480 | 1310
TGGGGAGGCAGGAAACGGGCCTTGTGGTTGGGGGGT | 4210 | 770 | 16900 | 1020
GCGACCCGACCCGGCGGAAACCACCTCGACAGCCTC | 915 | 953 | 1000 | 941
AGGCCGCTTCCTCCCACATGAAACCGCAGGCTTCGG | 374 | 3590 | 1590 | 10900
CCAGAGGGCGGAAGTGGGAGCTGCGACCGCGCTCCC | 3670 | 690 | 6280 | 1880
ACCAGCAACGGAAATCAGATCTCTTGTGGTTATTAT | 1480 | 994 | 7160 | 1680
GATCCCCCTCCTCCATCCTGTGGCTTCGGGTTGCCG | 482 | 819 | 420 | 1150
TACCTACATCCTGCCACCACCCGAGGGGACCGCAAG | 496 | 1050 | 974 | 2810
GCAACAGGAAGGACCAAGTCCCCTCCCGCAATTTTA | 627 | 888 | 955 | 1020
AGTCCACACTACAGGAAACCACAGGCCTGAGCCCCA | 1580 | 2870 | 3180 | 3440
CACTTCCGGGTCGTCAGCTCAGTTCTGCGGTTTCTG | 1030 | 4240 | 5740 | 12800
CTCCAGGGACAACCCGGAAACCACATTGCCCAGCGT | 2230 | 982 | 6990 | 1500
ACCGGGTGCTGAGGAGGAAGTGGTTGCTATAACCCC | 2350 | 741 | 3420 | 1120
TGGCTTGTTTCCGGTTCCTCTGTGGCGCCGTTCTCG | 3480 | 938 | 2820 | 2890
TGAGAGTAAAAAGGATGTGGTTTCCTTTCATTTTTT | 1580 | 927 | 6790 | 2430
CCCGCTGTCACTTCCTGCTTCCCTCCCGCACACGTG | 2700 | 1920 | 2310 | 3690
CTCACAGAAGAGGCAGGAAGTGGTTTGAGTTATCAT | 9460 | 820 | 13700 | 1590
TTTCAAAACCCGGAAATGACCGCCAGGCTGGCATCA | 7800 | 859 | 6320 | 1380
